Several values for one entry are separate records, joined by “and”; a condition that tells them apart may be missing. Equal values may be shown once. A structure can be active in one record and inactive in another. Activity calls are given as the source filed them. How the source made its calls: active means hit-call score of the fitted dose curve at least 0.9, where 1 is the maximum; inactive means score below 0.9.
Target: Hypoxia-inducible factor 1-alpha (Homo sapiens) (UniProt Q16665)
Experiment: ATG_HIF1a_CIS: Attagene CIS-FACTORIAL HepG2 Assay for human Hypoxia Inducible Factor 1 (HIF1A) (AID 2282951)
Details: HepG2 Attagene cis-factorial HIF1a reporter transcription; actives raise or lower the signal
Method in brief: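 After 24 h chemical exposure of reporter-transfected HepG2 cells, reporter cDNA was PCR-amplified, labelled by 6-FAM primer extension (2 min 95 C, 20 s 68 C, 10 min 72 C), HpaI-cut (2 h, 37 C) and analysed by CE.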

Sequence of Hypoxia-inducible factor 1-alpha (Homo sapiens) (Q16665 whole entry, looked up): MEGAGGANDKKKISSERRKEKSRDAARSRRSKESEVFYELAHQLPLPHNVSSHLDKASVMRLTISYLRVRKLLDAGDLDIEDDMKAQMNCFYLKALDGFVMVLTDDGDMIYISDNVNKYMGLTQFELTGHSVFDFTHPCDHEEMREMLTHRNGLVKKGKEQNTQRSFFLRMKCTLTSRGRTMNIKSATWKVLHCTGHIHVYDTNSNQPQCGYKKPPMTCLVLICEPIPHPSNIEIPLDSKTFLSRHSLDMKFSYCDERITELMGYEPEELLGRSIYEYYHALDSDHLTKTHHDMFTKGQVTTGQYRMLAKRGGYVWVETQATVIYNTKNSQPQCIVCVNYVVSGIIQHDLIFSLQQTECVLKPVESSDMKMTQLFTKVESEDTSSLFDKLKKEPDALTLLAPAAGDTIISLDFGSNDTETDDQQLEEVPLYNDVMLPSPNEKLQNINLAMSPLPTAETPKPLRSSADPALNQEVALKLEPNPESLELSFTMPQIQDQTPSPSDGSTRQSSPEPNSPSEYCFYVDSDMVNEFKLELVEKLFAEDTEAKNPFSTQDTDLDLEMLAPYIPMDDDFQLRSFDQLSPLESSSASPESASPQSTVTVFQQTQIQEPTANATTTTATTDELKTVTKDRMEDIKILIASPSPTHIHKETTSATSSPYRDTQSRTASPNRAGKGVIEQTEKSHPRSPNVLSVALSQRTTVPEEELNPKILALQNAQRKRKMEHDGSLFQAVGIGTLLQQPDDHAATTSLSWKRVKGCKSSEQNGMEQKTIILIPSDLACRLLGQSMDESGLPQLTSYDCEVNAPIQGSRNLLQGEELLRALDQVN

| Compound | outcome | AC50 |
| --- | --- | --- |
| O=C(OC(=O)C(F)(F)C(F)(F)F)C(F)(F)C(F)(F)F | inactive |  |
| CCC1CO1 (stereo unspecified) | inactive |  |
| O=C(NO)c1ccccc1 | inactive |  |
| CS(=O)(=O)c1ccc([C@@H](CC2CCCC2)C(=O)Nc2cnccn2)cc1Cl |  | 64.4 µM (active) |
| O=S(=O)(O)c1ccccc1 | inactive |  |
| CC(C)C=O | inactive | 157 µM (active) |
| c1cc[nH]c1 | inactive |  |
| CC(O)COc1ccccc1 (stereo unspecified) | inactive |  |

Target: Hepatocyte nuclear factor 6 (Homo sapiens) (UniProt Q9UBC0)
Experiment: ATG_HNF6_CIS: Attagene CIS-FACTORIAL HepG2 Assay for human Hepatocyte Nuclear Factor 6 (HNF6) (AID 2282952)
Details: HepG2 Attagene cis-factorial HNF6 reporter transcription; actives raise or lower the signal
Method in brief: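 Multiplexed mRNA reporter assay in transfected HepG2; 24 h dosing; RT-PCR plus capillary electrophoresis fluorescence; DMSO-referenced bidirectional curve fitting.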

Sequence of Hepatocyte nuclear factor 6 (Homo sapiens) (Q9UBC0 whole entry, looked up): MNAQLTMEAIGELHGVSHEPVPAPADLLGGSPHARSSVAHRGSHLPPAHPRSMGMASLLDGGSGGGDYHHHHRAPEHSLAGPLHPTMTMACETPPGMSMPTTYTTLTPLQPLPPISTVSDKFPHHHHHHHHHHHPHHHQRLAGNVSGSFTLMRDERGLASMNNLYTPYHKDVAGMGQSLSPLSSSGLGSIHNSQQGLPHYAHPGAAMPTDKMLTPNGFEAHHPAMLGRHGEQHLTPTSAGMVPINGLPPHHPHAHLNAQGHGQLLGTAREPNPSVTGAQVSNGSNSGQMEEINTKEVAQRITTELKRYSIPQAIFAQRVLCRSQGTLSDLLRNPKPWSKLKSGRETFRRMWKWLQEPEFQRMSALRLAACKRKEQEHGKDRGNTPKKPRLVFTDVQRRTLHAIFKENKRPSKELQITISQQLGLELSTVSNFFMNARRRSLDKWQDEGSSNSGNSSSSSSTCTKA

| Compound | outcome | AC50 |
| --- | --- | --- |
| CCC(C)c1nccnc1OC (stereo unspecified) | inactive |  |
| CCCCCCCCCC=CCC1CC(=O)OC1=O (stereo unspecified) | inactive |  |
| CCCCCCCCCCCC(=O)O | inactive |  |
| C[C@]12CC[C@@H]3c4ccc(O)cc4CC[C@H]3[C@@H]1C[C@@H](O)[C@@H]2O | inactive |  |
| O=C(O)C(=O)O | inactive |  |
| O=S(=O)(O)c1ccc2cc(O)ccc2c1 | inactive |  |
| CCCCCCCCCCCCCCCC(=O)OC | inactive |  |
| CC(C)[C@@H]1CC[C@@H](C)C[C@H]1O | inactive |  |
| O=C1NS(=O)(=O)c2ccccc21 | inactive |  |
| CN(C)c1ccc(C(=C2C=CC(=[N+](C)C)C=C2)c2ccccc2)cc1 | inactive | 8.34 µM (active) |
| O=C(F)C(F)(F)C(F)(F)C(F)(F)C(=O)F | inactive |  |
| CC(=O)CC(C)C | inactive |  |
| CCCCC=O | inactive |  |
| OCC(CO)(CBr)CBr | inactive |  |
| Cc1ccc(S(=O)(=O)O)cc1 | inactive |  |
| CCCCCCCCCCCCCCC | inactive |  |
| NS(=O)(=O)O | inactive |  |
| C=CCOCC(CO)(CO)CO | inactive |  |
| CCCC=O | inactive |  |
| Cc1[nH]nc2c1N=C(c1ccccc1Cl)c1cc([N+](=O)[O-])ccc1N2 | inactive |  |
| O=C(NO)c1ccccc1 | inactive |  |
| O=S(=O)(O)c1ccccc1 | inactive |  |
| c1cnc2c(c1)ccc1cccnc12 | inactive |  |
| CC(O)COc1ccccc1 (stereo unspecified) | inactive |  |

Target: Heat shock factor protein 1 (Homo sapiens) (UniProt Q00613)
Experiment: ATG_HSE_CIS: Attagene CIS-FACTORIAL HepG2 Assay for human Heat Shock Transcription Factor 1 (HSE) (AID 2282953)
Details: HepG2 HSE cis-reporter, Attagene RNA transcription; actives raise or lower the signal
Method in brief: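 Reporter mRNA induction in HepG2 is measured 24 h after dosing, using transiently transfected multiplexed cis-regulated reporter units. Signal comes from capillary electrophoresis of labelled RT-PCR products, with DMSO as negative control.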

Sequence of Heat shock factor protein 1 (Homo sapiens) (Q00613 whole entry, looked up): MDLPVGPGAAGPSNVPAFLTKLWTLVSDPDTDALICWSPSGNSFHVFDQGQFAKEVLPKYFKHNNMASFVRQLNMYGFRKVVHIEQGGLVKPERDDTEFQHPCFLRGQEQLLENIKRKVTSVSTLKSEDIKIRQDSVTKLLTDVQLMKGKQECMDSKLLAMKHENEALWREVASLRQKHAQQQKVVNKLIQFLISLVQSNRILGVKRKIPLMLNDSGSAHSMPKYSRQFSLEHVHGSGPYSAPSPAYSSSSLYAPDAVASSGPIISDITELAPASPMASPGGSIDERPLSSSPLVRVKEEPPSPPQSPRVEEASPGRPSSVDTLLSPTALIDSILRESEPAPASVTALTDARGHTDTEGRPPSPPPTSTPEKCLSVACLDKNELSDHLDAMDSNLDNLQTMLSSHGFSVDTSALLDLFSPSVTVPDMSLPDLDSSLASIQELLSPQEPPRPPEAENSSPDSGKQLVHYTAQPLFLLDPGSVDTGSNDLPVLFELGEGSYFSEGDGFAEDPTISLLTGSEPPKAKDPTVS

| Compound | outcome | AC50 |
| --- | --- | --- |
| CCC(C)c1nccnc1OC (stereo unspecified) | inactive |  |
| CCCCCCCCCC=CCC1CC(=O)OC1=O (stereo unspecified) | inactive |  |
| CCCCCCCCCCCC(=O)O | inactive |  |
| C[C@]12CC[C@@H]3c4ccc(O)cc4CC[C@H]3[C@@H]1C[C@@H](O)[C@@H]2O | inactive |  |
| CC(=O)Nc1ccc(O)cc1 | inactive |  |
| O=C(O)C(=O)O | inactive |  |
| CCC(C)c1ccccc1O (stereo unspecified) | inactive |  |
| CN(C)c1ccc(C(=C2C=CC(=[N+](C)C)C=C2)c2ccccc2)cc1 |  | 1.46 µM (active) and 1.26 µM (active) |
| O=C(F)C(F)(F)C(F)(F)C(F)(F)C(=O)F | inactive |  |
| CC(=O)CC(C)C | inactive |  |
| CCCCCCCCCCCC | inactive |  |
| CCCCC=O | inactive |  |
| OCC(CO)(CBr)CBr | inactive |  |
| CCCCC(CC)C(=O)O (stereo unspecified) | inactive |  |
| NS(=O)(=O)O | inactive |  |
| O=C(c1ccccc1)c1ccccc1 | inactive |  |
| CCCC=O | inactive |  |
| Cc1[nH]nc2c1N=C(c1ccccc1Cl)c1cc([N+](=O)[O-])ccc1N2 | inactive |  |
| CC(C)c1c(C(=O)Nc2ccccc2)c(-c2ccccc2)c(-c2ccc(F)cc2)n1CC[C@@H](O)C[C@@H](O)CC(=O)O | inactive |  |
| O=C(OC(=O)C(F)(F)C(F)(F)F)C(F)(F)C(F)(F)F | inactive |  |
| CCC1CO1 (stereo unspecified) | inactive |  |
| O=C(NO)c1ccccc1 | inactive |  |
| CS(=O)(=O)c1ccc([C@@H](CC2CCCC2)C(=O)Nc2cnccn2)cc1Cl |  | 150 µM (active) |
| O=S(=O)(O)c1ccccc1 | inactive |  |
| c1cnc2c(c1)ccc1cccnc12 | inactive | 144 µM (active) |
| c1cc[nH]c1 | inactive |  |
| CC(O)COc1ccccc1 (stereo unspecified) | inactive |  |

System: not listed separately
Experiment: ATG_MRE_CIS: Attagene CIS-FACTORIAL HepG2 Assay for human Metal Responsive Element (MRE) (AID 2282954)
Details: HepG2 MRE cis-reporter transcription, Attagene multiplex; actives raise or lower the signal
Method in brief: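 After a 24 h chemical exposure, transiently transfected HepG2 cells yield RNA whose reporter sequences are amplified, FAM-labelled and sized by capillary electrophoresis. Curves are fitted bidirectionally relative to DMSO.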

| Compound | outcome | AC50 |
| --- | --- | --- |
| CCC(C)c1nccnc1OC (stereo unspecified) | inactive |  |
| CCCCCCCCCC=CCC1CC(=O)OC1=O (stereo unspecified) | inactive |  |
| CCCCCCCCCCCC(=O)O | inactive | 181 µM (active) |
| C[C@]12CC[C@@H]3c4ccc(O)cc4CC[C@H]3[C@@H]1C[C@@H](O)[C@@H]2O | inactive |  |
| CC(=O)Nc1ccc(O)cc1 | inactive |  |
| O=C(O)C(=O)O | inactive |  |
| O=S(=O)(O)c1ccc2cc(O)ccc2c1 | inactive |  |
| Cc1ccc(C)c(S(=O)(=O)O)c1 | inactive |  |
| CCCCCCCCCCCCCCCC(=O)OC | inactive |  |
| CCC(C)c1ccccc1O (stereo unspecified) | inactive |  |
| CC(C)[C@@H]1CC[C@@H](C)C[C@H]1O | inactive |  |
| O=C1NS(=O)(=O)c2ccccc21 | inactive |  |
| CN(C)c1ccc(C(=C2C=CC(=[N+](C)C)C=C2)c2ccccc2)cc1 |  | 1.46 µM (active) and 1.3 µM (active) |
| O=C(F)C(F)(F)C(F)(F)C(F)(F)C(=O)F | inactive |  |
| CC(=O)CC(C)C | inactive |  |
| CCCCCCCCCCCC | inactive |  |
| CCCCC=O | inactive |  |
| OCC(CO)(CBr)CBr | inactive |  |
| CCCCC(CC)C(=O)O (stereo unspecified) | inactive |  |

| Compound | outcome | AC50 |
| --- | --- | --- |
| Cc1ccc(S(=O)(=O)O)cc1 | inactive |  |
| CCCCCCCCCCCCCCC | inactive |  |
| NS(=O)(=O)O | inactive |  |
| CNNCc1ccc(C(=O)NC(C)C)cc1 | inactive |  |
| C=CCOCC(CO)(CO)CO | inactive |  |
| O=C(c1ccccc1)c1ccccc1 | inactive |  |
| CCCC=O | inactive |  |
| Cc1[nH]nc2c1N=C(c1ccccc1Cl)c1cc([N+](=O)[O-])ccc1N2 | inactive |  |
| CC(C)c1c(C(=O)Nc2ccccc2)c(-c2ccccc2)c(-c2ccc(F)cc2)n1CC[C@@H](O)C[C@@H](O)CC(=O)O |  | 61.4 µM (active) and 34.3 µM (active) |
| O=C(CCCN1CCC(O)(c2ccc(Cl)cc2)CC1)c1ccc(F)cc1 |  | 33.4 µM (active) |
| O=C(OC(=O)C(F)(F)C(F)(F)F)C(F)(F)C(F)(F)F | inactive |  |
| CCC1CO1 (stereo unspecified) | inactive |  |
| O=C(NO)c1ccccc1 | inactive |  |
| CS(=O)(=O)c1ccc([C@@H](CC2CCCC2)C(=O)Nc2cnccn2)cc1Cl |  | 113 µM (active) |
| O=S(=O)(O)c1ccccc1 | inactive |  |
| CC(C)C=O | inactive |  |
| c1cnc2c(c1)ccc1cccnc12 | inactive |  |
| c1cc[nH]c1 | inactive |  |
| CC(O)COc1ccccc1 (stereo unspecified) | inactive |  |

From PubChem BioAssay (EPA / NIEHS)
